Activity calls are given as the source filed them.

Experiment [1] relates to Human papillomavirus type 1a protein E7 (residues 44-93). Nature of the experiment: small molecules binding HPV E7 44-93 – biochemical, small-molecule microarray, residues 44-93, 635 nm fluorescence, primary screen (AID 1108).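 Also: E7 fragment applied at 1 µg/mL in TBST for 1 h at 4 C; score combines spot fluorescence with its signal to noise ratio.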 The settings on record: fluorescence 635 nm, higher = more signal.
Experiment [2] in a line: hepatitis C replication reporter changes, two-sided – Huh7 cells, luciferase reporter, HCV replication inhibitor project, primary screen (AID 1109).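 Also: huh7 hepatoma cells harbouring a luciferase neomycin HCV replicon reporter; luciferase luminescence as measure of HCV replicon replication; test concentration not given here.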 As to conditions: Huh7 HCV replicon luciferase reporter, 48 h; higher = more signal. In general terms: A reporter such as luciferase makes a cellular process visible.
Experiment [3] has as its target Left-right determination factor 2 (Homo sapiens) (UniProt O00292). Nature of the experiment: small molecules binding LEFTY2 protein – biochemical, small-molecule microarray, 635 nm fluorescence scan, primary screen (AID 1110). The settings on record: higher = more signal.
The target in experiment [4] is Calmodulin-1 (Homo sapiens) (UniProt P0DP23). Nature of the experiment: small molecules binding calmodulin-1 with EGTA – biochemical, small-molecule microarray, Cy5-labelled CALM1, profiling panel (AID 1111).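 Also: labelled calmodulin applied in Tris saline Tween buffer holding calcium plus EGTA and DTT.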 As to conditions: Cy5-CALM1 binding fluorescence, higher = more signal.
Experiment [5] shares this target. The experiment in a line: small molecules binding Ca-loaded calmodulin-1 – biochemical, small-molecule microarray, Cy5-labelled CALM1, plus calcium, artefact control for SMM control-protein annotation, profiling panel (AID 1112).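 Also: score merges spot fluorescence with signal to noise from triplicate slides.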 The settings on record: Cy5-CALM1 binding fluorescence, higher = more signal.
Experiment [6] in a line: probe aWnt5a binding to arrayed compounds – biochemical, biotinylated probe, 635/667 nm fluorescence, primary screen (AID 1113).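 Also: score merges 667 nm fluorescence intensity with signal-to-noise per printed feature.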 The settings on record: small-molecule microarray, higher = more signal.
A short description of experiment [7]: probe aShh binding to arrayed compounds – biochemical, biotinylated probe, 635/667 nm fluorescence, primary screen (AID 1114).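 Also: probe is biotin-labelled aShh protein from a stem cell growth factor screen; measures binding of labelled protein to compounds printed on the slide; score merges feature fluorescence at 667 nm with signal-to-noise.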 The settings on record: small-molecule microarray, higher = more signal.
Experiment [8] is described as follows: probe aNog binding to arrayed compounds – biochemical, biotinylated probe, 635/667 nm fluorescence, primary screen (AID 1115).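 Also: probe is biotinylated aNog protein used at 0.15 µg/mL for 1 h at 4 C; z-score combines 667 nm fluorescence of each spot with its signal to noise.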 The settings on record: small-molecule microarray, higher = more signal.
Experiment [9] deals with Torsin-1A-interacting protein 1 (Homo sapiens) (UniProt Q5JTV8). The experiment in a line: compound microarray binding of lysate hLAP1 – cell lysate, small-molecule microarray, COS7 lysate, 635/667 nm fluorescence, primary screen (AID 1116). The settings on record: 635 nm fluorescence, higher = more signal.
Torsin-1A-interacting protein 1 (Homo sapiens), sequence (Q5JTV8 whole entry, looked up): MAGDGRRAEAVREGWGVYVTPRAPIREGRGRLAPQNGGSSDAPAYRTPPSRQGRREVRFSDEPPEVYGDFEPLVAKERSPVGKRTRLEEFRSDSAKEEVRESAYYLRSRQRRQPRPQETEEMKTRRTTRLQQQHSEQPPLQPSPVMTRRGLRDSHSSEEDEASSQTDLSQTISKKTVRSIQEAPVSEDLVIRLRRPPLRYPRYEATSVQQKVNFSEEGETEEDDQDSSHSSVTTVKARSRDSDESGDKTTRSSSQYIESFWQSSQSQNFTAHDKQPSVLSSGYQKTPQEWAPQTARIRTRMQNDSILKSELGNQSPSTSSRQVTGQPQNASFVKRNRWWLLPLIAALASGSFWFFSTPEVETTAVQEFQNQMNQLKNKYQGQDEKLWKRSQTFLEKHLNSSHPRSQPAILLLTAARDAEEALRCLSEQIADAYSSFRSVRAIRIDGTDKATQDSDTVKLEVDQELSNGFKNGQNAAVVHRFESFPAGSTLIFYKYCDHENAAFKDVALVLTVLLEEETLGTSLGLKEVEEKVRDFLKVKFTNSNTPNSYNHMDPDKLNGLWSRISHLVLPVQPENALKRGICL
Experiment [10] concerns the target Alpha-bungarotoxin (Bungarus multicinctus) (UniProt P60615). The experiment in a line: compounds binding labelled alpha-BTX control protein – biochemical, small-molecule microarray, Alexa647 label, 635/667 nm fluorescence, artefact control for SMM control protein annotation, profiling panel (AID 1117). As to conditions: alpha-BTX-A647 binding fluorescence, higher = more signal.

The target in a further experiment is Albumin (Bos taurus) (UniProt P02769). Nature of the experiment: compounds binding labelled BSA control protein – biochemical, small-molecule microarray, Alexa647 label, 635/667 nm fluorescence, artefact control for SMM control protein annotation, profiling panel (AID 1118).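 Also: score merges 667 nm emission intensity and signal-to-noise per printed compound spot.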 The settings on record: BSA-A647 binding, fluorescence 635 nm, higher = more signal.
Albumin (Bos taurus), sequence (P02769 whole entry, looked up): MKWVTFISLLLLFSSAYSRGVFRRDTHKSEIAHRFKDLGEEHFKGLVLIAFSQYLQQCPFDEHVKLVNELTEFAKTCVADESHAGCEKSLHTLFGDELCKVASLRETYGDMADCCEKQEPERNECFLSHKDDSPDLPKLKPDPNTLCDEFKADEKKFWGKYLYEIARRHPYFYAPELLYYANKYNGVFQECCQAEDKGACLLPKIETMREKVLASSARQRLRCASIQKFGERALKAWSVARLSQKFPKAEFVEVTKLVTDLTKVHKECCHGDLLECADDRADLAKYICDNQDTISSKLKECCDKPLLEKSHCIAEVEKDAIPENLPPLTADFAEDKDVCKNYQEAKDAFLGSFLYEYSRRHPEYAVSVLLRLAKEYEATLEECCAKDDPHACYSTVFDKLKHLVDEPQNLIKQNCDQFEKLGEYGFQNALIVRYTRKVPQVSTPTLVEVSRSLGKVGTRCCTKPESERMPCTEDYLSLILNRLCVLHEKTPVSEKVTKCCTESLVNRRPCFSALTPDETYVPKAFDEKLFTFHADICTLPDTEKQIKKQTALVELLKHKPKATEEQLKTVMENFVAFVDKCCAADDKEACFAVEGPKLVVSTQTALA
Experiment [11] in a line: probe aXIP binding to arrayed compounds – biochemical, NeuroSMM set, 635/667 nm fluorescence, primary screen (AID 1119).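 Also: probe is the protein aXip251-270 applied at 1 µg/mL to compound-printed slides; binding of probe to printed compounds measured as 667 nm fluorescence plus signal to noise.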 As to conditions: small-molecule microarray, higher = more signal, called active from +8 up or from −8 down.
Experiment [12] can be described thus: probe aNOTCH3 binding on compound microarray – biochemical, small-molecule microarray, 635/667 nm fluorescence, primary screen (AID 1120).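 Also: probe is a biotin-tagged antibody raised against NOTCH3 rather than NOTCH3 protein; score merges spot fluorescence near 667 nm with spot signal to noise.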 As to conditions: higher = more signal.
Experiment [13] in a line: probe aNOTCH2 binding on compound microarray – biochemical, small-molecule microarray, 635/667 nm fluorescence, primary screen (AID 1121).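 Also: score merges feature fluorescence read at 667 nm with its signal to noise.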 The settings on record: higher = more signal.
Experiment [14] deals with Carbonic anhydrase 2 (Homo sapiens) (UniProt P00918). Nature of the experiment: compounds binding carbonic anhydrase 2 – biochemical, small-molecule microarray, Alexa647-labelled CAII, profiling panel (AID 1122). As to conditions: CAII-A647 binding fluorescence, higher = more signal.
Experiment [15] can be described thus: COS7 lysate on small-molecule microarray, probe aHis, 635 nm (AID 1123).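 Also: z-score combines 667nm fluorescence intensity with signal-to-noise per printed compound spot.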 The settings on record: COS7 cell lysate, fluorescence, higher = more signal.
The nature of experiment [16]: probe aLAP1 signal on lysate-treated microarray – cell lysate, small-molecule microarray, COS7 lysate, primary screen (AID 1124).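 Also: lysate comes from COS7 cells expressing LAP1 and is applied at 0.3 µg/mL; score merges spot fluorescence near 667 nm with signal-to-noise over triplicate slides.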 As to conditions: probe aLAP1, fluorescence, higher = more signal.
The subject of another experiment is Sam68 (KHDRBS1). The experiment in a line: compounds binding KHDRBS1 protein – biochemical, small-molecule microarray, 635 nm fluorescence, primary screen (AID 1125).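 Also: score merges 667 nm channel intensity with signal to noise over triplicate slides.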 The settings on record: higher = more signal.
Experiment [17] concerns Chordin-like protein 2 (CHRDL2). The experiment in a line: compounds binding chordin-like 2 – biochemical, small-molecule microarray, 635 nm fluorescence, primary screen (AID 1126).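 Also: printed compound slides probed with Chrdl2 protein at 4 µg/mL for 1 h at 4 C; score merges 667 nm emission intensity with signal to noise over three replicate slides.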 As to conditions: fluorescence 635 nm, higher = more signal.
Experiment [18] deals with Concanavalin-A (Canavalia ensiformis) (UniProt P02866). The experiment in a line: compounds binding concanavalin A lectin – biochemical, small-molecule microarray, Alexa647 label, 635 nm, artefact control for SMM control protein annotation, primary screen (AID 1127).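 Also: z combines 667 nm emission intensity with signal-to-noise across three replicate slides.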 As to conditions: ConA-A647 binding fluorescence, higher = more signal.
Concanavalin-A (Canavalia ensiformis), sequence (P02866 whole entry, looked up): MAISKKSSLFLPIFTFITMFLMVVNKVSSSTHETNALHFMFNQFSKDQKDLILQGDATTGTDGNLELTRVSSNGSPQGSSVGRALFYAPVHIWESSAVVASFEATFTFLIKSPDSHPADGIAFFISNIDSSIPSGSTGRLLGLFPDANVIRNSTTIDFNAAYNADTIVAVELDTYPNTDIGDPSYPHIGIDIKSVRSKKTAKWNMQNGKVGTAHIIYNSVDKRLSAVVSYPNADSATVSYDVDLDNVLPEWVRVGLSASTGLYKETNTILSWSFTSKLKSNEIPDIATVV

Left-right determination factor 2 (Homo sapiens), sequence (O00292 whole entry, looked up): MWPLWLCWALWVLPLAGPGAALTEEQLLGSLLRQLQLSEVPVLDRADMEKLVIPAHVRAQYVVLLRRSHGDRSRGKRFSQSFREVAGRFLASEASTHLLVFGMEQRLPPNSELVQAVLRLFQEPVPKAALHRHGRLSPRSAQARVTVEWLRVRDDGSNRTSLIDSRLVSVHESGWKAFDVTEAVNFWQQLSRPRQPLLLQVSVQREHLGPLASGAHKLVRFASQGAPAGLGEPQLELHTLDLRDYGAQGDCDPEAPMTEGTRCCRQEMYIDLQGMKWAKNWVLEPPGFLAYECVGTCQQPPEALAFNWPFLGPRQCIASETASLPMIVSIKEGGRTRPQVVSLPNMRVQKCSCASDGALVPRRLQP
Alpha-bungarotoxin (Bungarus multicinctus), sequence (P60615 whole entry, looked up): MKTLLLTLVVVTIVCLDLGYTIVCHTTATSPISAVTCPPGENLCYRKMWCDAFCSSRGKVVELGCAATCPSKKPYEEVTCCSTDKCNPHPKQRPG

`COC(=O)[C@@]1(Cc2ccc(F)cc2)[C@H]2c3cc(C(=O)N(C)C)n(CCN4CCOCC4)c3C[C@H]2CN1C(=O)c1ccccc1`: the composite z-score in experiment [1] was 0.357; in experiment [3], 0.134; in experiment [4] it was 0.639; in experiment [5] it was -0.125; in experiment [6] it was 0.974; in [7] it was 0.275. In addition, the composite z-score in experiment [8] is 0.932; in experiment [9], 0.868; in experiment [10], 0.0194; with Albumin (Bos taurus), 0.851; in [12], 0.296; in experiment [13], 0.739. For the same compound, the composite z-score in [14] was 0.39; in [15], 2.08; in experiment [16], 0.0192; with Sam68 (KHDRBS1), -0.0247; in experiment [17], -0.361; in experiment [18], 0.618. Moreover, the z-score in [2] amounted to 0.349. Also, in [11], the composite Z-score was -0.34 (inactive).

Turning to `COCC1=C([C@H](O)CCc2ccccc2)[C@H](CO)n2c(=O)n(-c3ccccc3)c(=O)n2C1`, the composite z-score in [1] is -0.253; in experiment [3], 0.292; in experiment [4], -0.357; in experiment [5], -0.764; in experiment [6] it was -0.175; in experiment [7] it was -0.0553. Also, the composite z-score in experiment [8] is -0.0927; in experiment [9], -0.103; in [10] it was -0.349; with Albumin (Bos taurus), -0.442; in [12], -0.0014; in experiment [13], -0.212. For the same compound, the composite z-score was -0.447 in experiment [14]; -0.303 in experiment [15]; -0.469 in experiment [16]; -0.73 in the experiment on Sam68 (KHDRBS1); 0.319 in experiment [17]; 0.134 in [18]. Further, the z-score in experiment [2] is -0.482. Besides, in experiment [11], the composite Z-score is 0.0423 (inactive).

Consider `COC(=O)[C@@]1(CCS(=O)(=O)c2ccccc2)N=C(c2ccc(OCCCO)cc2)O[C@H]1c1ccccc1N=[N+]=[N-]`, for which the composite z-score in [1] was 1.38; in experiment [3], 0.406; in experiment [4] it was 1.29; in experiment [5], 0.383; in [6], -0.0455; in experiment [7], -0.0904. The composite z-score in experiment [8] is 0.424; in experiment [9], 0.861; in [10], 2.23; with Albumin (Bos taurus), 0.827; in experiment [12] it was 0.0237; in experiment [13] it was 0.0196. Also, the composite z-score in experiment [14] was 0.356; in experiment [15], 2.92; in experiment [16] it was 0.406; with Sam68 (KHDRBS1), 1.3; in experiment [17] it was 0.889; in experiment [18], 1.11. Besides, in experiment [2], the z-score is -1.83. Further, in experiment [11], the composite Z-score is -0.0127 (inactive).

Regarding `C=C(COC)/C(=C/C[C@H](OC(=O)c1ccncc1)c1ccc(OCCO)cc1)c1cc(C(=O)OC)ccc1OC`, the composite z-score in experiment [1] is 1.42; in experiment [3] it was 0.431; in [4] it was 0.579; in experiment [5], -0.467; in experiment [6] it was 0.0077; in [7] it was 0.157. Further, the composite z-score in experiment [8] was 0.484; in experiment [9] it was 1.18; in experiment [10], 1.23; with Albumin (Bos taurus), 0.401; in [12], 0.325; in experiment [13] it was -0.123. Further, the composite z-score in [14] was found to be 0.357; in experiment [15], 1.39; in experiment [16], 0.84; in the experiment with Sam68 (KHDRBS1), 1.26; in experiment [17] it was 0.249; in [18] it was 0.952. Further, the z-score in [2] was -1.66. Further, the composite Z-score in [11] is 0.3 (inactive).

With `CC(C)C[C@H]1NC(=O)[C@@H](C)NC(=O)[C@@]23C(=O)N[C@@H](Cc4ccccc4)C2[C@H](C)[C@@]2(C)O[C@H]2C3/C=C/C/C=C\CNC1=O` (stereo not given in full), the composite z-score is 1.29 in [1]; 0.137 in experiment [3]; -0.596 in [4]; -1.09 in experiment [5]; -0.175 in experiment [6]; -0.223 in experiment [7]. For the same compound, the composite z-score in [8] was -0.205; in [9], -0.0872; in [10], -0.133; with Albumin (Bos taurus) it was 0.239; in experiment [12] it was -0.189; in [13], -0.202. Moreover, the composite z-score in experiment [14] is 0.686; in experiment [15] it was 0.394; in experiment [16] it was -0.0995; in the experiment with Sam68 (KHDRBS1), 0.997; in experiment [17] it was 0.831; in experiment [18] it was 0.124. The same compound had a z-score in experiment [2] of -1.61. The composite Z-score in [11] is -0.162 (inactive).

With `COCCOC(=O)N1C(=O)[C@@]2(c3cc(C#CCCO)ccc31)[C@H](C(=O)N1CCc3cc(OC)c(OC)cc3C1)[C@H]1C(=O)O[C@H](c3ccccc3)[C@H](c3ccccc3)N1[C@@H]2c1ccccc1OCCO`, the composite z-score is 1.4 in [1]; 0.473 in [3]; 1.43 in experiment [4]; 0.013 in [5]; 0.186 in experiment [6]; -0.0146 in experiment [7]. The composite z-score came to 0.596 in [8]; 0.325 in experiment [9]; 0.477 in experiment [10]; 0.357 in the experiment with Albumin (Bos taurus); 0.285 in experiment [12]; 0.0401 in experiment [13]. For the same compound, the composite z-score in [14] was found to be 0.422; in [15], 1.2; in [16], 1.01; in the experiment with Sam68 (KHDRBS1), 1.32; in experiment [17], 0.855; in experiment [18] it was 1.13. The compound also yielded a z-score in [2] of -1.75. For the same compound, the composite Z-score in [11] was 0.471 (inactive).
